Compound activity: PubChem BioAssay, several laboratories
TROY signal inh: TROY signaling inhibition | 360,000 compounds, 0.98% hits | Q293 LMP1-TROYcd NF-kB luciferase reporter, 4 h | inhibition, % at 10 µM;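 active means compounds whose plate-normalised and pattern-corrected inhibition of the luciferase reporter signal at the single screening dose is 50% or more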
HSP90 refold inh: inhibitors of HSP90 luciferase refolding in rabbit reticulocyte lysate; luciferase refolding luminescence, 3 h; inhibition, % at 5.6 µM; 290,000 compounds, 0.91% hits;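 active means inhibition above the screen-wide mean plus 3 SD, computed separately per campaign, cut at about 16% in these data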;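 further: 0% = DMSO wells and 100% = 60 µM geldanamycin wells; inhibitors lower the luminescence because luciferase stays unfolded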
aSyn 5UTR inh: 5' untranslated region of α-synuclein, MLPCN primary screen; inhibition, % (tested at 7.5 µM); alpha-synuclein 5'UTR reporter, inhibitor activity; 300,000 compounds, 0.82% hits; in the data active means inhibition above about 60%;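 further: H4 neuroglioblastoma cells stably carrying SNCA 5'UTR luciferase fusion; 0% = DMSO wells and 100% = positive control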
C8 TRAIL sens: caspase-8 TRAIL sensitization; NB7+C8 cells + TRAIL, ATPlite viability luminescence; inhibition (viability loss, TRAIL sensitization), % at 10 µM; 360,000 compounds, 1% hits; AID 624354;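 active means compounds causing at least 50% loss of cell viability in the single-dose screen, relative to plate controls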
HIF-2a block: HIF-2a inhibition; inhibition, % at 18.8 µM; AID 624352; 360,000 compounds, 0.72% hits; 786-0 RCC cells HIF-2a reporter, luciferase luminescence, overnight;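 active means inhibition of the luminescence signal of 40% or more relative to plate controls, in a single-dose primary screen at 18.75 µM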
TWEAK-Fn14 inh: inhibitors of TWEAK-Fn14 interaction signaling; 360,000 compounds, 2% hits; inhibition, % at 10 µM; TWEAK-stimulated Fn14 reporter cells, luciferase luminescence, 8 h; in the data active means inhibition above about 50%
Mdm2 MdmX conf: confirmation of inhibitors of human Mdm2/MdmX interaction, set 2; shares compounds with HIF-2a block; SaOS-2 split-luciferase Mdm2/MdmX complementation, luminescence; inhibition, % at 8 µM; 740 compounds, 99% hits;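 active means mean inhibition of the luminescence signal across two replicates at or above 26 percent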
HIF-2a inh conf: confirmation of HIF-2a inhibitors; inhibition, % at 18.8 µM; shares compounds with HIF-2a block; 786-0 RCC cells, HIF-2a luciferase reporter luminescence, overnight; 1,800 compounds, 56% hits;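 active means mean inhibition across four replicates of at least 40 percent at the single tested concentration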
HIF-1a cs: counter-screen for HIF-2a inhibitors: HIF-1a inhibition in MiaPaCa-2 cells. 1,800 compounds, 72% hits. MiaPaCa-2 HIF-1a luciferase reporter, desferoxamine, overnight. inhibition, % at 18.8 µM. shares compounds with HIF-2a block;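 active means mean inhibition of the reporter signal across four replicates at the single tested dose of 50% or more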
Active calls of the source: *. An excerpt weighted towards active compounds, which were near 3.9% of everything screened.

For CCC1CCCCN1C(=O)COC(=O)COc1ccc(Br)cc1 (stereo not drawn) the results were TROY signal inh 9.7, C8 TRAIL sens -6.8, HIF-2a block 2.3 and TWEAK-Fn14 inh 17.0.
`Cc1nc2cc(-c3ccccc3)nn2c(C)c1CCC(=O)NC(C)c1ccc2c(c1)OCCO2` (stereo not drawn) gave TROY signal inh -17.3, HSP90 refold inh 5.3, aSyn 5UTR inh 52.0, C8 TRAIL sens -7.5, HIF-2a block 65.8*, TWEAK-Fn14 inh 5.5, HIF-2a inh conf 78.8* and HIF-1a cs 45.1.
`C[C@@H]1CNC(=O)c2c(C(=O)Nc3ccc(CNC(=O)OC(C)(C)C)cc3)ncn21` gave TROY signal inh 17.7, C8 TRAIL sens 24.4, HIF-2a block -15.0 and TWEAK-Fn14 inh 9.7.
For CCOc1ccc(Cl)cc1-c1cc(C(=O)NCCOC)[nH]n1 the results were TROY signal inh 5.1, C8 TRAIL sens -1.0, HIF-2a block 1.6 and TWEAK-Fn14 inh -0.7.
For CCn1c(=O)oc2cc(NC(=O)CCl)ccc21 the results were TROY signal inh 12.5, HSP90 refold inh -1.1, aSyn 5UTR inh -104.0, C8 TRAIL sens 5.4, HIF-2a block 40.2*, TWEAK-Fn14 inh -0.2, HIF-2a inh conf 17.6 and HIF-1a cs 84.1*.
`CCCNC(=O)C1(C)CCN(Cc2csc3ccccc23)C1` (stereo not drawn) gave TROY signal inh 3.6, C8 TRAIL sens -0.8, HIF-2a block 13.4 and TWEAK-Fn14 inh 10.8.
O=C(c1ccc(S(=O)(=O)c2ccc(F)cc2)c([N+](=O)[O-])c1)N1CCCCCC1 was read as TROY signal inh 42.9, HSP90 refold inh 3.3, aSyn 5UTR inh -54.2, C8 TRAIL sens 31.9, HIF-2a block 52.9*, TWEAK-Fn14 inh 76.5*, HIF-2a inh conf 3.3 and HIF-1a cs 49.1.
Cc1ccnc(SC2CC(=O)N(c3ccc(Cl)cc3)C2=O)n1 (stereo not drawn) was read as TROY signal inh 5.3, HSP90 refold inh -0.6, aSyn 5UTR inh 4.3, C8 TRAIL sens -3.2, HIF-2a block 19.0 and TWEAK-Fn14 inh 3.0.
For CC(SC#N)C(=O)C12CC3CC(CC(C3)C1)C2 (stereo not drawn) the results were TROY signal inh 41.1, HSP90 refold inh 1.3, aSyn 5UTR inh -11.6, C8 TRAIL sens 2.2, HIF-2a block 46.1*, TWEAK-Fn14 inh 72.0*, HIF-2a inh conf 23.8 and HIF-1a cs 12.1.
Screening COC(=O)[C@@]12C[C@@H](CC(=O)NCc3ccccc3)C(=O)N(Cc3ccc4c(c3)OCO4)C1=CCC(C)(C)C2 returned C8 TRAIL sens 15.4 and HIF-2a block 6.0.
`CCOC(=O)C(C)(C)N(Cc1ccc(C)cc1)S(=O)(=O)c1ccc(Cl)c([N+](=O)[O-])c1` gave TROY signal inh 29.6, HSP90 refold inh -4.4, aSyn 5UTR inh -16.4, C8 TRAIL sens 40.0, HIF-2a block 60.8*, TWEAK-Fn14 inh 59.5*, HIF-2a inh conf 23.0 and HIF-1a cs 104.6*.
CCC1(C(=O)OC)CCc2c(cc(OC)c3ccccc23)C1=O (stereo not drawn) was read as TROY signal inh 27.7, HSP90 refold inh 5.2, aSyn 5UTR inh 26.5, C8 TRAIL sens 7.2, HIF-2a block 54.9*, TWEAK-Fn14 inh -6.1, HIF-2a inh conf -2.3 and HIF-1a cs -20.0.
`CC(C)=CCC[C@H](C)C[C@@H]1Cc2[nH][nH]c(=O)c2[C@H](c2ccc(F)cc2)O1` gave TROY signal inh -26.7, C8 TRAIL sens -22.3, HIF-2a block 2.0 and TWEAK-Fn14 inh -14.7.
`O=c1c2ccccc2oc2cc(C#CC3(O)CCCCC3)ccc12` gave TROY signal inh 87.3*, aSyn 5UTR inh 77.3*, C8 TRAIL sens 79.0*, HIF-2a block 44.1*, TWEAK-Fn14 inh 100.5*, HIF-2a inh conf 73.3* and HIF-1a cs 97.3*.
